The record followed here is ChEMBL document CHEMBL3988442, “University of Dundee, Small-Polar-MMV Screening Library” (2021).

Each structure is given as a SMILES string.

The experiment deals with T1, Aspartate--tRNA(Asp/Asn) ligase (Mycobacterium tuberculosis (strain ATCC 25618 / H37Rv)) (UniProt P9WFW3).
T1 sequence (whole entry): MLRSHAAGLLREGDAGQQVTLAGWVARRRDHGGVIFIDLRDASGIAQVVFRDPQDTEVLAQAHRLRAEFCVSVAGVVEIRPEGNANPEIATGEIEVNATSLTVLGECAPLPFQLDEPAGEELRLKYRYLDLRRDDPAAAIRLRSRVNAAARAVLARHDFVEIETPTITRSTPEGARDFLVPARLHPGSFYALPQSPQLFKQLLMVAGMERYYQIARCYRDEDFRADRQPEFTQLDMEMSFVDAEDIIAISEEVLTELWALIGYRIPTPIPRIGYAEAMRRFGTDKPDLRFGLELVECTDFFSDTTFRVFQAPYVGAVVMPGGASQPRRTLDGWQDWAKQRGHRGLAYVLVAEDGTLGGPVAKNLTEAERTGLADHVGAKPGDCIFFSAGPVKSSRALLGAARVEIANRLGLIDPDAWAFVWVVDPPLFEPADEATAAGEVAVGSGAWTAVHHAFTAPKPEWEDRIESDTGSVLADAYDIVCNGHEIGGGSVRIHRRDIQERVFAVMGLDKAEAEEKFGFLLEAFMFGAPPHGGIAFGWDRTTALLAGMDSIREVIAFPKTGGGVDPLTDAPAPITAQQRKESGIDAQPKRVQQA
Put plainly: Assay for Asp RNA synthetase-1 from Mycobacterium tuberculosis. It is filed as functional. Set-up: scale not given: in the data most compounds retested in dose-response had high values. As to conditions: 30 µM.
On to `CC(C)c1ncc(CN2C[C@@H](CN3CCC(CO)CC3)[C@@H](CO)C2)cn1`, for which the Percent Effect is -1.92%.
As for `O=C(NCCc1cccc(O)c1)NC1CCN(c2ccccc2)C1=O` (stereo not given), the figure is -2.7%.
As for `O=S(=O)(Cc1ccccc1F)NCCN1CCOCC1`, the figure is -2.93%; as for `COc1cc(C)c(CN2CCC3(CC2)C(C(=O)O)CC(=O)N3C)cc1C` (stereo not given), -0.678%.
Next, `COc1cccc(S(=O)(=O)CCN2CCC3(CC2)OCCO3)c1`: -0.724%; `Cc1nn(CCn2ccnc2-c2cc3n(n2)CCCNC3)c(C)c1Cl`: -0.0115%; `O=C(NCCCc1ccncc1)C1CCCN(Cc2ccco2)C1` (stereo not given): 2.17%.
Take `O=C(COc1cccc(Br)c1)N1CCN(c2nccs2)CC1`: the Percent Effect was determined as 1.41%.
Next, `Cn1nccc1C(=O)N1CCOC(Cc2cccc(C(F)(F)F)c2)C1` (stereo not given): -2.91%; `O=C(O)[C@]12CCCN(Cc3ccncc3)[C@@H]1CCN(c1cnccn1)C2`: 0.862%; `CCn1nc(C)c(CNC(=O)c2cn(CC3CCCO3)nn2)c1C` (stereo not given): -4.13%.
For the compound `CN(CCO)Cc1nnc(C2CCN(C3CCCCC3)CC2)n1C`, the Percent Effect amounted to 4.1%.
`O=C(NCCc1csc(N2CCCC2)n1)N(C1CCCC1)C1CC1`: the Percent Effect is 4.33%.
Next, `c1cnn(Cc2nnc(C3CCN(C4CCOCC4)CC3)n2C2CC2)c1`: -4.17%.
As for `CC(Sc1nnnn1C1CCOCC1)C(=O)NC1CCCCC1` (stereo not given), the figure is 1.09%; as for `CC(C)n1ccnc1C1CCCN(c2ccnc3ccccc23)C1` (stereo not given), -3.69%.
Turning to `CCC(C(=O)NCc1ccncc1)N(c1ccc(OC)cc1)S(C)(=O)=O` (stereo not given), the Percent Effect was 1.25%.
Next, `CC(C)Nc1ncc(CN2C[C@@H](CN3CCC(O)CC3)[C@@H](CO)C2)cn1`: -1.99%.
Take `Cn1cc(CNc2ncnc3c2CCN(Cc2ccsc2)CC3)cn1`: the Percent Effect came to 1.05%.
Next, `Cc1cc(S(=O)(=O)N2CCCc3ccc(F)cc32)sc1C(=O)O`: 1.87%; `CN(C)C(=O)CNC(=O)c1cc(Br)c2c(c1)OCCO2`: 3%; `N#Cc1cn(CC(=O)NC2CC2)c2ccc(Br)cc2c1=O`: 0.517%.
On to `CCN(CC)C(=O)CCNC(=O)Cc1nc(-c2ccco2)oc1C`, for which the Percent Effect was -1.21%.
Take `CCOCC(=O)N1C[C@@H](NC(C)=O)[C@H](c2ccc(OC)cc2)C1`: the Percent Effect is -0.287%.
As for `COc1ccc(NC(=O)CCC2CCCN(Cc3ncon3)C2)cc1Cl` (stereo not given), the figure is -0.862%; as for `O=C(CCNS(=O)(=O)c1ccc2c(c1)CCCC2)NCc1ccoc1`, 0.701%.
Next, `Cc1ccc(C2COCCN2C(=O)c2ccc(CN(C)C)cc2)o1` (stereo not given): -1.28%; `CCOc1cccc(C(C)NCc2ccc(OC)c(OC)c2OC)c1` (stereo not given): -1.94%.
Next, `Cc1cnn(C2CN(CC(O)c3ccc4c(c3)OCCO4)C2)c1` (stereo not given): -4.61%.
In the case of `O=C(c1cncc(N2CCC3(CCNCC3)CC2)n1)N1CCCC1`, the Percent Effect was -3.85%.
Next, `O=C(NC1(c2nnn(Cc3ccncc3)n2)CCCC1)c1ccccc1`: -0.678%.
Next, `CN1C(=O)CC(C(=O)O)C12CCN(Cc1ccc(Cl)cc1F)CC2` (stereo not given): -1.62%; `Cn1cccc1C1CCCN1C(=O)NCCCn1cccn1` (stereo not given): -1%.
As for `CCn1cc(CN(C)C(=O)c2cccc(CCC(C)(C)O)c2)cn1`, the figure is -0.126%; as for `Cc1nn(C)cc1CNC(=O)c1cn(CCC2CCCCN2)nn1` (stereo not given), -2.13%.
`CCCS(=O)(=O)N1CCC(NC(=O)c2ccc(Cl)s2)CC1`: the Percent Effect turned out to be 0.379%.
Next, `COC(=O)CCN1CCCC1c1ccccc1Cl` (stereo not given): 2.1%; `CC(C)c1cccc(CSc2nnc(CN3CCCC3=O)o2)n1`: 1.44%.
As for `CCCSCC(=O)Nc1ncn(CC(=O)NCc2ccccc2)n1`, the figure is 1.55%; as for `CCc1cc(N2CCCNCC2)n2nc(C)c(C)c2n1`, -1.41%.
